{
  "source": "PubChem BioAssay (Tox21)",
  "note": "Inconclusive results are not listed. The source made the active and inactive calls. The call rests on the fitted dose curve; in most records, active means well fitted cell-killing curve with a large enough effect in the repeat runs; inconclusive means weak or mixed curves; inactive means flat fitted curve, though single readings scatter. On the % scale 0 is the no-effect control and ±100 the full control effect.",
  "data": [
    {"test": "qHTS assay to identify small molecule antagonists of the estrogen related receptor (ERR) signaling pathway from Tox21 library - cell viability counter screen (AID 1224834); further: nearly all actives have a fitted effect of over 30% in size", "details": "ERR reporter cells viability, CellTiter-Fluor, 17.5 h; series mostly up to 92.4 µM", "excerpt": "National Center for Advancing Translational Sciences [NCATS]\nNIH Chemical Genomics Center [NCGC]\nU.S. Environmental Protection Agency [EPA]\nNational Institutes of Environmental Health Sciences [NIEHS]\nNational Toxicology Program [NTP]\nU.S. Food and Drug Administration [FDA]\nEstrogen related receptors (ERRs), the first orphan nuclear receptors discovered, play an important role in the control of cellular energy metabolism. ERRs are required for high-energy production in response to the environmental challenges. ERR-alpha was also identified as an adverse marker for breast cancer progression; ERR-alpha-positive tumors have a poor prognosis. To screen and to identify environmental compounds that perturb the ERR signaling pathways could provide valuable information for potential therapeutic or preventive measures in the treatment of metabolic disease. To differentiate true ERR antagonists or agonist from cytotoxic substances, the assay is multiplexed with cell viability assay.\nTox21 Assay Protocol Summary:\nThe ERR cells were dispensed at 2,000 cells/5 ul/well in 1536-well white plates using a Multidrop dispenser. After the assay plates were incubated at a 37 C/5% CO2 incubator for 6 hours, 23 nL of compounds dissolved in DMSO, positive and negative controls or DMSO only was transferred to the assay plate by a pin tool. The plates were incubated at 37 C for 17.5 hours. 1 ul/well of CellTiter-Fluor reagent was added into the assay plates using a Flying Reagent Dispenser. After 30-minute incubation at 37 C/5% CO2, the fluorescence intensity in the plates was measured using a ViewLux plate reader.", "values": [
      {"smiles": "C[C@]12C=CC(=O)C=C1[C@@H](F)C[C@@H]1[C@@H]2[C@@H](O)C[C@@]2(C)[C@H]1CC[C@]2(O)C(=O)CO", "outcome": "inactive"},
      {"smiles": "C=CCON/C(CCC)=C1\\C(=O)CC(C)(C)C(C(=O)OC)=C1O", "outcome": "inactive"},
      {"smiles": "COc1cc(S(N)(=O)=O)cc(C(=O)O)c1OC", "outcome": "inactive"},
      {"smiles": "CC(O)C(CO)C(C)O", "note": "(stereo not given)", "outcome": "inactive"},
      {"smiles": "C=CC(=O)OCCOCCOCC", "outcome": "inactive"},
      {"smiles": "CCC(=O)OCCOc1ccccc1", "outcome": "inactive"},
      {"smiles": "CCCCC(CC)COC(=O)CC#N", "note": "(stereo not given)", "outcome": "inactive"},
      {"smiles": "O=C1Nc2ccccc2C1=O", "outcome": "inactive"},
      {"smiles": "CCOC(=O)c1ccc(N(C)C)cc1", "outcome": "inactive"},
      {"smiles": "Cc1ccc2ccccc2n1", "outcome": "inactive"},
      {"smiles": "CCCCCCCCCCCCCCCCN(C)C", "viability change, negative = cytotoxic": "0.965% [at 8.39 µM] (inactive)"},
      {"smiles": "CC(=O)O[C@@H]1CC2C3CCc4cc(OC(=O)c5ccccc5)ccc4C3CCC2(C)[C@H]1OC(C)=O", "note": "(stereo not given in full)", "outcome": "inactive"},
      {"smiles": "CN(C)CCCN(C)C", "viability change, negative = cytotoxic": "0.808% [at 8.39 µM] (inactive)"},
      {"smiles": "CC(C)(Sc1cc(C(C)(C)C)c(O)c(C(C)(C)C)c1)Sc1cc(C(C)(C)C)c(O)c(C(C)(C)C)c1", "outcome": "inactive"},
      {"smiles": "C=C(C)C(=O)OCCCC", "outcome": "inactive"},
      {"smiles": "N#Cc1cc(NC(=O)C(=O)O)c(Cl)c(NC(=O)C(=O)O)c1", "outcome": "inactive"},
      {"smiles": "O=C1CCCc2c(O)cccc21", "outcome": "inactive"},
      {"smiles": "BrCCOc1ccccc1", "outcome": "inactive"},
      {"smiles": "CCN(CC)CC(=O)Oc1ccc(NC(C)=O)cc1", "outcome": "inactive"},
      {"smiles": "CN(C)c1ccncc1", "outcome": "inactive"},
      {"smiles": "Nc1cc(S(=O)(=O)O)ccc1O", "outcome": "inactive"},
      {"smiles": "COc1ccc2cc(CCC(C)=O)ccc2c1", "outcome": "inactive"},
      {"smiles": "COc1cc(OC)cc(OC)c1", "outcome": "inactive"},
      {"smiles": "CC(C)C(C)C", "outcome": "inactive"},
      {"smiles": "CCCCCCCCC1CO1", "note": "(stereo not given)", "outcome": "inactive"},
      {"smiles": "CCCCCCC(O)CO", "note": "(stereo not given)", "outcome": "inactive"},
      {"smiles": "N#Cc1ccccc1C#N", "outcome": "inactive"},
      {"smiles": "CN(C)c1cc(NC(=O)CNC(C)(C)C)c(O)c2c1C[C@H]1C[C@H]3[C@H](N(C)C)C(=O)C(C(N)=O)=C(O)[C@@]3(O)C(=O)C1=C2O", "outcome": "inactive"},
      {"smiles": "CC(C)(O)c1ccc(C(C)(C)O)cc1", "outcome": "inactive"},
      {"smiles": "C[C@H]1COc2c(C3(N)CC3)c(F)cc3c(=O)c(C(=O)O)cn1c23", "outcome": "inactive"},
      {"smiles": "O=C(O)P(=O)(O)O", "outcome": "inactive"},
      {"smiles": "CCCc1ncc(C(=O)O)s1", "outcome": "inactive"},
      {"smiles": "COC(=O)N/N=C/c1c[n+]([O-])c2ccccc2[n+]1[O-]", "outcome": "inactive"},
      {"smiles": "C=CC(=O)OCC[N+](C)(C)C", "outcome": "inactive"},
      {"smiles": "O=C(O)CCC(=O)Nc1ccc(S(=O)(=O)Nc2nccs2)cc1", "outcome": "inactive"},
      {"smiles": "CCC(C)SSC(C)CC", "note": "(stereo not given)", "outcome": "inactive"},
      {"smiles": "COc1ccc(Cl)cc1C", "outcome": "inactive"},
      {"smiles": "O=Cc1ccccc1S(=O)(=O)O", "outcome": "inactive"},
      {"smiles": "CC(C)OCCO", "outcome": "inactive"},
      {"smiles": "CCCCCCCC(=O)N(C)C", "outcome": "inactive"}
    ]}
  ]
}
